TCR activator – activators of T cell receptors; primary human leukocytes, anti-CD3, IL-2 HTRF, 48 h; Potency, µM (series often up to 9.22 µM), for the others: at the highest dose activation of IL-2 secretion, hits mostly activators; 330,000 tested, under 10 active; AID 504894; also: % of control where 0% means no effect
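Activity was scored as IL-2 release from primary human leukocytes given only a TCR signal (a-CD3 beads) plus compound for 48 hr. Detection used a two-antibody HTRF format read at 665nm.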
IL2 activator – activators of IL-2; activation, % (series mostly up to about 46 µM); AID 652025; IL-2 activation reporter assay, cell-based qHTS; stimulated with anti-CD3/CD4/CD28 beads; in transgenic mouse T cells; actives 0.065% (n = 360,000); in the data active = activation above about 50%; inconclusive = mostly about 30% to 49%; also: 0% is about no effect
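Unstimulated transgenic mouse T cells; 60-min compound exposure; bead-based TCR/CD4/CD28 stimulation; 18 h culture, 37 degrees C; dual fluorescence (EGFP, DsRed) plate cytometry.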
BRCA1 expr up – increases BRCA1 expression; MCF7-BRCA1-FFLuc reporter, luminescence, 48 h; response scale: scaled: vehicle 0%, 10 µM genistein 100%; Potency, µM (titrated, usually from 46.1 µM), inactives show top-dose activation, most hits filed as activators; actives 1.1% (n = 380,000); also: potency is read from the fitted curve at half-maximal effect; nearly all actives have a fitted effect of over 80% in size
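Reporter cells (MCF7, BRCA1 promoter-firefly luciferase) received library compounds across a concentration series for 48 h. End-point luminescence was measured and concentration-effect curves derived after normalization.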
uPA surface inh – inhibitors of cell surface uPA generation. cell surface uPA generation assay, qHTS. Potency, µM (series often up to 38.3 µM), for inactives: at the top dose activity change, negative = inhibition, hits mostly inhibitors. actives 0.31% (n = 330,000). AID 540303; active = well fitted inhibition curve with a large enough effect; inconclusive = small, poorly fitted or top-dose-only effect; inactive = no such curve, though single readings can be large or run the other way; tested in mouse RAW 264.7 cells; also: potency is read from the fitted curve at half-maximal effect; % is scaled to controls: 0 for no effect and ±100 for the full control effect; nearly all actives have a fitted effect of over 55% in size
p53 reactivator – restores transcriptional activity of mutant p53. Potency, µM (highest dose often 92.2 µM), inactives show top-dose activity change, positive = activation, most hits filed as activators. H1299 p53-A138V BP100-luciferase reporter, luminescence, 24 h. actives 0.063% (n = 320,000). AID 504706; also: potency is read from the fitted curve at half-maximal effect; % of control where 0% means no effect; nearly all actives have a fitted effect of over 45% in size
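p53-null H1299 cells stably carrying temperature-sensitive p53-A138V and a BP100-luciferase reporter were pinned with compounds (4-point, 1:5 series) and held 24 hrs at 37 deg C. Luminescence was read 10 min after detection reagent.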
Starred values were filed as active, the others as inactive; ? = inconclusive; . = not tested or not shown; [ ] = remark or other dose. Compounds with a hit are over-represented: about 1.4% of the library has one in this group of screens. Unless noted, calls follow the shape of the dose curve; as a rule, active = well fitted curve in the direction sought with a large enough effect; inconclusive = small, poorly fitted or top-dose-only effect, or another doubt; inactive = no such curve, though single readings can be large; an effect the other way counts as inactive or inconclusive.

SMILES | TCR activator | IL2 activator | BRCA1 expr up | uPA surface inh | p53 reactivator
O=C(C1CCC(=O)N1Cc1ccc(F)cc1)N1CCC2(CC1)OCCO2 (stereo unspecified) | -0.7% | 0.1 | -16.1% | 3.9% | -9.2%
CCOC(=O)[C@]12Cc3cc4c(cc3[C@H]1N(Cc1ccccc1)C(=O)c1ccccc12)OCO4 | -4.3% | -0.5 | -58.3% | 12.6µM* | .
O=C1C=CCC(/C=C/c2ccccc2)O1 (stereo unspecified) | 0.2% | -0.6 | -74.9% | 1µM* | -20.0%
CCc1cn(C2CC(O)C(CO)O2)c(=O)[nH]c1=O (stereo unspecified) | -2.9% | -0.1 | -33.0% | 10µM* | 0.9%
COC(=O)C1=C(c2cccc(OCc3ccccc3)c2)C[C@@H]2CC[C@H]1N2C(=O)NCc1ccccc1OC | 15.2% | -0.7 | -8.4% | 14.1µM* | -10.0%
COC(=O)C1=C(c2cccc(OCc3ccccc3)c2)C[C@@H]2CC[C@H]1N2C(=O)NCc1ccccc1 | -4.3% | -3.0 | -12.1% | ? | -6.3%
CC(=O)Nc1ccc(OC(=O)N2CCN(/[N+]([O-])=N/Oc3ccc([N+](=O)[O-])cc3[N+](=O)[O-])CC2)cc1 | . | . | -45.1% | . | .
Nc1c2c(nc3sc4c(c13)CCCC4)CCCCC2 | 6.9% | 1.4 | ? | -6.7% | ?
COc1ccc2nc(NC3=NCCN3)sc2c1 | 0.5%[46.1 µM] | 0.5 | 1.26µM* | -5.9% | ?
O=c1c2ccccc2[nH]c(=S)n1-c1ccc2c(c1)OCCO2 | 13.7% | 0.1 | 10µM* | 4.6% | 14.5%
Cc1ccc(C(C#N)=Cc2ccc3c(c2)OCO3)cc1 | . | -2.9 | ? | . | .
C[C@H](NC(=O)c1[nH]cnc1C(=O)Nc1ccc(Cl)cc1)c1ccccc1 | -6.2% | 0.2 | -63.0% | -26.6% | -0.7%
COc1ccc(-c2nc(C(N)=O)c3[nH]c(=O)n(-c4ccccc4OC)c3n2)c(OC)c1 | 2.3% | -0.1 | -25.0% | 11.2µM* | -0.6%
O=C(NC(=S)Nc1cc([N+](=O)[O-])ccc1O)c1cccnc1 | -5.7% | -1.0 | 35.9% | ? | 2.8%
CC[C@@]1(C(=O)OC)N[C@H](CN(C)C(=O)Nc2ccc(OC)cc2)[C@@H]2C(=O)N(Cc3ccccc3)C(=O)[C@@H]21 | 6.4% | 0.0 | 10µM* | -22.9% | 15.3%
Cc1ccc(Nc2nnc(SCC(=O)NCC3CCCO3)s2)cc1C (stereo unspecified) | -1.2% | 0.7 | 25.4% | ? | 17.5%
COc1cc(C(C)=O)ccc1OCc1cc(C(=O)N(C)CCC2CCCCO2)no1 (stereo unspecified) | 8.6% | 0.9 | 3.55µM* | 16.0% | ?
O=c1oc2ccccc2n1CCCOc1ccccc1 | -1.3% | -1.9 | ? | -7.8% | 8.4%
COc1ccc(C(=O)c2sc3nc(C)cc(-c4cccs4)c3c2N)cc1OC | ? | 549.9* | -68.4% | 1.5% | -9.4%
O=C(c1cc2ccccn2n1)N1CCN(Cc2ccccc2)CC1 | 9.1% | -0.2 | 10µM* | -1.2% | ?
O=C(Oc1ccc2ccccc2c1Cl)N1CCCC1 | 0.3% | -3.0 | 4.47µM* | -1.2% | ?
O=C(C1CC(c2ccc(F)cc2)=NO1)N1CCC2(CC1)OCCO2 (stereo unspecified) | -2.5% | -2.4 | 7.94µM* | 1.6% | ?
O=C(Oc1ccc(Cl)c2ccccc12)N1CCCCC1 | -9.7% | -0.1 | ? | 0.3% | 23.6%
C[C@]12c3[nH]c4ccc(Cl)cc4c3CCN1C(=O)[C@@H](CC(=O)NCc1ccco1)C[C@@H]2C(=O)N1CCCCC1 | -3.3%[46.1 µM] | -1.0 | -64.7% | ? | -10.4%
Clc1cccc(Cl)c1Cn1nnc(N2CCCC2)n1 | -0.9% | -1.0 | 11.2µM* | -0.4% | 7.0%
SMILES | TCR activator | IL2 activator | BRCA1 expr up | uPA surface inh | p53 reactivator
C/C(=C\c1ccc(N(C)C)cc1)[N+](=O)[O-] | -4.2% | -5.0 | -83.2% | . | -13.9%
Nc1c2c(nc3sc4c(c13)CCCC4)CCCC2 | 4.2% | -2.4 | 4.47µM* | -8.5% | 7.1%
O=C(Cc1c(O)c2ccccc2oc1=O)c1ccc(F)cc1 | 1.3% | 0.4 | 0.6% | 5.4% | ?
Nc1ccc2c(c1)oc1ccccc12 | 0.9% | -0.1 | 7.08µM* | -6.6% | 3.4%
O=C(C1CC(c2ccc(Cl)c(Cl)c2)=NO1)N1CCC2(CC1)OCCO2 (stereo unspecified) | -2.5% | 4.7 | 8.91µM* | -3.9% | -4.8%
O=C(Nc1ccccc1F)Oc1cccc(OC(=O)Nc2ccccc2F)c1 | -11.5% | -2.7 | 74.7% | -12.7% | ?
COc1cccc(C2=NOC(C(=O)N3CCC4(CC3)OCCO4)C2)c1 (stereo unspecified) | -11.5% | -1.5 | ? | . | ?
COc1c(O)ccc(/C=N\NC(=O)c2ccc3c(c2)OCO3)c1[N+](=O)[O-] | 4.7% | 1.7 | 3.8% | ? | .
O=C(N/N=C/c1c(O)n(C2CC2)c(=S)[nH]c1=O)c1ccccc1O | 1.2%[46.1 µM] | 5.1 | 14.6% | 1.2% | 6.31µM*
O=C(c1cc2ccccn2n1)N1CCC2(CC1)OCCO2 | -1.2% | -0.1 | 3.8% | . | 11.1%
CC1Oc2cc3c(-c4c(O)cc(O)c5c(O)c6c(cc45)OC(C)C(C)C6=O)c(O)cc(O)c3c(O)c2C(=O)C1C (stereo unspecified) | 1.1% | -0.7 | -75.7% | 5.62µM* | -8.7%
CC(C)c1ccc(NC(=O)c2ccc3c(c2)C(=O)N(Cc2cccnc2)C3=O)cc1 | 10.6% | -3.3 | -13.4% | ? | -8.6%
O=C(c1ccc(N2CCN(CCO)CC2)nc1)N1CCOCC1 | 1.4%[46.1 µM] | 1.1 | 12.2% | -29.5% | ?
O=C(OCCc1ccccc1)c1cc(O)c(O)c(O)c1 | -0.6% | 0.9 | ? | ? | ?
Cc1ccccc1-[n+]1c(-c2ccccc2)cc(-c2ccccc2)cc1-c1ccccc1 | 10.6% | -0.8 | -53.6% | 7.94µM* | -9.4%
[Hg+][c]1ccccc1 | . | . | -43.6% | . | .
CCOC(=O)c1ccc(N2Cc3ccccc3C2=NC(=O)c2cccc([N+](=O)[O-])c2)cc1 | 2.1% | 0.6 | 5.01µM* | -12.5% | .
CN(C)c1ccc(/C=C/[N+](=O)[O-])cc1 | 0.4%[46.1 µM] | 97.2* | 44.6% | -4.0% | -26.0%
Cc1ccccc1-n1c(O)c(/C=N/NC(=O)c2ccccc2O)c(=O)[nH]c1=S | 1.8% | -2.1 | 1.8% | 1.6% | 11.3%
CCN(CC)c1ccc(N=Cc2c(O)n(Cc3ccco3)c(=O)[nH]c2=O)cc1 | 1.3% | 83.9* | -40.6% | 4.5% | 1.1%
O=C(CN1CCCC1)Nc1ccc(NC(=O)Nc2ccccc2)cc1 | 0.2% | 0.1 | 2.82µM* | 0.4% | ?
COc1ccc(C[C@H]2CN3C(=NC[C@@H]3Cc3ccc(O)cc3)N2C[C@H](C)NC(=O)c2ccc(C)c(Br)c2)cc1 | 7.6% | -5.3 | -61.2% | ? | 3.6%
COc1ccc(NC(=O)CCCn2c(=O)oc3ccccc32)cc1Cl | -2.8%[46.1 µM] | 1.2 | 7.08µM* | -1.6% | ?

Assay outcomes: PubChem, National Center for Advancing Translational Sciences (NCATS)
